Consider 25 compounds from the supplement of paper PMC4709259.

Where a name gives a salt, the structure may show the parent alone. ± gives the standard deviation.

The test system of experiment [1] is Jurkat. Nature of the experiment: mean cell size (FSC-A) relative to DMSO control (fraction of control); higher = larger cells. To be noted: 48 h. Put shortly:
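Jurkat cells seeded at 600 cells/µl were incubated 1 h, then exposed for 48h to the Enzo Screen-Well FDA Approved Drug Library v2.0 at 25µM in 0.9% (v/v) final DMSO. Drugs that cut counts below 20% of controls were diluted 10-fold and retested, down to 25nM. Cell count and mean cell size (forward scatter area) were read on an Accuri C6 flow cytometer, relative to solvent-only controls. Plates held 6-12 controls; values are means of 3 biological replicates.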

Experiment [2] has as its system Jurkat. Nature of the experiment: cell count relative to DMSO control (fraction of control); higher = more cells (less growth inhibition). To be noted: 48 h.

In turn, `CN1[C@@H]2C[C@@H](OC(=O)[C@H](CO)c3ccccc3)C[C@H]1[C@@H]1O[C@@H]12` [Scopolamine·HBr] (concentration: 25 µM) returned a mean cell size in the experiment on Jurkat [1] of 1 ± 0.061. In the experiment with Jurkat [2], the cell count amounted to 0.608 ± 0.1.

Turning to `C#CCN(C)[C@H](C)Cc1ccccc1` [Selegiline·HCl] (concentration: 25 µM), the mean cell size in the experiment on Jurkat [1] was 0.9392 ± 0.0074. Also, the cell count in the experiment on Jurkat [2] is 0.711 ± 0.098.

Take `CCOC(=O)CC(SP(=S)(OC)OC)C(=O)OCC` (stereo not given) [Malathion] (concentration: 25 µM): the mean cell size in the experiment on Jurkat [1] amounted to 0.916 ± 0.041. For the same compound, in the experiment on Jurkat [2], the cell count stood at 1.06 ± 0.074.

As for `C[C@]12CC[C@@H]3c4ccc(OC(=O)N(CCCl)CCCl)cc4CC[C@H]3[C@@H]1CC[C@@H]2OP(=O)(O)O` [Estramustine Phosphate·Na] (concentration: 25 µM), the mean cell size in the experiment with Jurkat [1] worked out at 0.958 ± 0.045. For the same compound, in the experiment with Jurkat [2], the cell count amounted to 0.781 ± 0.051.

Take `CC(C)C[C@H](CN)CC(=O)O` [Pregabalin] (concentration: 25 µM): in the experiment on Jurkat [1], the mean cell size was found to be 1.03 ± 0.02. In the experiment on Jurkat [2], this compound showed a cell count of 0.592 ± 0.12.

In the case of `NCC1(CC(=O)O)CCCCC1` [Gabapentin] (concentration: 25 µM), in the experiment with Jurkat [1], the mean cell size is 0.943 ± 0.02. Besides, the cell count in the experiment with Jurkat [2] stood at 0.935 ± 0.036.

`COc1cccc(C2(O)CCCCC2CN(C)C)c1` (stereo not given) [Tramadol·HCl] (concentration: 25 µM) came in with a mean cell size with Jurkat [1] of 0.938 ± 0.042. This compound showed a cell count in the experiment with Jurkat [2] of 0.58 ± 0.18.

`Cn1c(CCCC(=O)O)nc2cc(N(CCCl)CCCl)ccc21` [Bendamustine·HCl] (concentration: 25 µM) showed a mean cell size with Jurkat [1] of 1.26 ± 0.022. The same compound yielded a cell count with Jurkat [2] of 0.2666 ± 0.00052.

Turning to `CCN(C)C(=O)Oc1cccc([C@H](C)N(C)C)c1` [Rivastigmine Tartrate] (concentration: 25 µM), the mean cell size in the experiment with Jurkat [1] was 1.01 ± 0.022. This compound also returned a cell count in the experiment on Jurkat [2] of 0.843 ± 0.13.

Regarding `CN1CCN(C(=O)O[C@H]2c3nccnc3C(=O)N2c2ccc(Cl)cn2)CC1` [Eszopiclone] (concentration: 25 µM), the mean cell size with Jurkat [1] is 1.01 ± 0.025. In the experiment with Jurkat [2], this compound showed a cell count of 0.796 ± 0.072.

As to `CC[C@@H](C(N)=O)N1CCCC1=O` [Levetiracetam] (concentration: 25 µM), in the experiment on Jurkat [1], the mean cell size came out at 0.968 ± 0.018. For the same compound, the cell count in the experiment on Jurkat [2] came out at 0.603 ± 0.1.

On to `CC1(C)C(C=C(Cl)Cl)C1C(=O)OCc1cccc(Oc2ccccc2)c1` (stereo not given) [Permethrin] (concentration: 25 µM), for which the mean cell size with Jurkat [1] was 1.03 ± 0.068. The compound also displayed a cell count with Jurkat [2] of 1.05 ± 0.08.

With `C[N+]1(C)CCCC(OC(=O)C(O)(c2ccccc2)c2ccccc2)C1` (stereo not given) [Mepenzolate Bromide] (concentration: 25 µM), the mean cell size in the experiment on Jurkat [1] worked out at 0.91 ± 0.039. Besides, the cell count in the experiment with Jurkat [2] came out at 1.15 ± 0.042.

In the experiment on Jurkat [1], `CC(NC(C)(C)C)C(=O)c1cccc(Cl)c1` (stereo not given) [Bupropion] (concentration: 25 µM) registered a mean cell size of 0.935 ± 0.011. For the same compound, the cell count with Jurkat [2] is 0.696 ± 0.15.

`O=C1CN=C(c2ccccc2Cl)c2cc([N+](=O)[O-])ccc2N1` [Clonazepam] (concentration: 25 µM): the mean cell size in the experiment with Jurkat [1] stood at 1.02 ± 0.06. The compound also yielded a cell count in the experiment on Jurkat [2] of 0.659 ± 0.12.

Regarding `O=[N+]([O-])O[C@H]1CO[C@H]2[C@@H]1OC[C@H]2O[N+](=O)[O-]` [Isosorbide Dinitrate] (concentration: 25 µM), the mean cell size in the experiment with Jurkat [1] came out at 0.945 ± 0.023. In addition, the cell count in the experiment with Jurkat [2] is 1.04 ± 0.081.

Compound `NC(=O)C[S+]([O-])C(c1ccccc1)c1ccccc1` (stereo not given) [Modafinil (Schedule Iv)] (concentration: 25 µM) yielded a mean cell size in the experiment on Jurkat [1] of 0.968 ± 0.014. The compound also showed a cell count with Jurkat [2] of 0.807 ± 0.05.

`Nc1ccncc1` [Dalfampridine (4-Aminopyridine)] (concentration: 25 µM): the mean cell size in the experiment on Jurkat [1] stood at 0.999 ± 0.044. The same compound returned a cell count with Jurkat [2] of 0.646 ± 0.16.

`CC(C)c1cccc(C(C)C)c1O` [Propofol] (concentration: 25 µM): in the experiment with Jurkat [1], the mean cell size worked out at 0.972 ± 0.025. The same compound had a cell count in the experiment on Jurkat [2] of 1.11 ± 0.027.

As to `CC(=O)O[C@H]1C[C@@H]2CC[C@@H]3[C@H](CC[C@@]4(C)[C@H]3C[C@H]([N+]3(C)CCCCC3)[C@@H]4OC(C)=O)[C@@]2(C)C[C@@H]1[N+]1(C)CCCCC1` [Pancuronium·2Br] (concentration: 25 µM), the mean cell size with Jurkat [1] amounted to 0.963 ± 0.015. In addition, the cell count in the experiment on Jurkat [2] came to 1.12 ± 0.09.

In the case of `Cc1cccc([C@H](C)c2c[nH]cn2)c1C` [Dexmedetomidine·HCl] (concentration: 25 µM), the mean cell size with Jurkat [1] came to 0.942 ± 0.06. Also, the cell count in the experiment with Jurkat [2] came to 0.375 ± 0.13.

The compound `O=C1Nc2ccc(Cl)cc2C(c2ccccc2)=NC1O` (stereo not given) [Oxazepam] (concentration: 25 µM) returned a mean cell size in the experiment with Jurkat [1] of 0.938 ± 0.029. In addition, in the experiment with Jurkat [2], the cell count stood at 0.645 ± 0.05.

Compound `Cc1nnc2n1-c1ccc(Cl)cc1C(c1ccccc1Cl)=NC2` [Triazolam] (concentration: 25 µM) gave a mean cell size in the experiment on Jurkat [1] of 0.935 ± 0.05. For the same compound, the cell count with Jurkat [2] was 0.992 ± 0.11.

Compound `N[C@@H](Cc1ccc(N(CCCl)CCCl)cc1)C(=O)O` [Melphalan] (concentration: 250 nM) returned a mean cell size in the experiment with Jurkat [1] of 1.02 ± 0.022. Further, in the experiment with Jurkat [2], the cell count is 0.46 ± 0.08.

Compound `CC(C)C[C@H]1C(=O)N2CCC[C@H]2[C@]2(O)O[C@](NC(=O)[C@@H]3C=C4c5cccc6[nH]c(Br)c(c56)C[C@H]4N(C)C3)(C(C)C)C(=O)N12` [Bromocriptine Mesylate] (concentration: 25 µM) registered a mean cell size with Jurkat [1] of 0.939 ± 0.031. The cell count with Jurkat [2] worked out at 0.288 ± 0.21.
